# Source: PubChem BioAssay
# HTR5A ag ctr: HTR5A agonists in luminescence cell assay, primary screen, counter-screen for OPRM1-OPRD1 heterodimer agonist project, full-deck HTS | AID 504692, 2011 | cell-based | activation, % at 9.3 µM | 0.61% of 340,000 active | 5-hydroxytryptamine receptor 5A (Homo sapiens), P47898; in the data active = activation mostly above about 9.5%, no sharp cut-off; inactive = mostly below about 7.6%;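 note: 0% = cells with vehicle only and 100% = reference agonist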
# HTR5A inv ag: HTR5A inverse agonists in luminescence cell assay, primary screen, counter-screen for OPRM1-OPRD1 heterodimer inverse agonist project, full-deck HTS; HTR5A cell line, inverse agonism; 0.083% of 340,000 active; inhibition, % at 9.3 µM; AID 504634, 2011; in the data active = inhibition mostly above about 23%, no sharp cut-off; inactive = mostly below about 18%;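 note: 0% = cells with DMSO and 100% = no-cell wells with DMSO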
# OPRM1-OPRD1 inv: inverse agonists of MOR-DOR heterodimerization, primary screen, cell-based, luminescence. cell-based MOR-DOR heterodimer luminescence, inverse agonism. Mu-type opioid receptor (Homo sapiens) + Delta-type opioid receptor (Homo sapiens), …. inhibition, % at 9.3 µM. 0.21% of 340,000 active. AID 504357, 2011; in the data active = inhibition above about 22%, passing the limit was not always enough;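 note: 0% = cells with DMSO and 100% = wells without cells with DMSO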
# m5-HT2A agonist: mouse Htr2a agonists via beta-arrestin recruitment, primary screen, cell-based, luminescence; 0.66% of 360,000 active; CHO-K1 mHTR2A beta-arrestin complementation; percent of 30 µM serotonin response; AID 624169, 2012; 5-hydroxytryptamine receptor 2A (Mus musculus), P35363; activation, % at 7.6 µM;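 active = activation above a run cutoff, the mean activation of all tested compounds plus 3 SD, cut at about 14% in these data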;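 note: 0% = plate median of compound wells and 100% = 30 µM serotonin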
# OPRM1-OPRD1 ag: agonists of OPRM1-OPRD1 heterodimerization, primary screen, cell-based, luminescence; cells; activation, % at 9.3 µM; 0.3% of 340,000 active; in the data active = activation above about 18%;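 note: 0% = vehicle-treated cells and 100% = reference agonist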
# OPRM1 ag: OPRM1 agonists via beta-arrestin recruitment, confirmation, counter-screen for mouse HTR2A agonist project, cell-based, luminescence, single concentration; shares compounds with m5-HT2A agonist; activation, % at 9.3 µM; 5.3% of 2,300 active; U2OS OPRM1 beta-arrestin PathHunter; DMSO 0%, DAMGO 9.3 µM 100%;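 active = mean activation above the mean of DMSO-only wells plus 3 SD, cut at about 0.5% in these data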
# Target sequence (P35372 whole entry, looked up): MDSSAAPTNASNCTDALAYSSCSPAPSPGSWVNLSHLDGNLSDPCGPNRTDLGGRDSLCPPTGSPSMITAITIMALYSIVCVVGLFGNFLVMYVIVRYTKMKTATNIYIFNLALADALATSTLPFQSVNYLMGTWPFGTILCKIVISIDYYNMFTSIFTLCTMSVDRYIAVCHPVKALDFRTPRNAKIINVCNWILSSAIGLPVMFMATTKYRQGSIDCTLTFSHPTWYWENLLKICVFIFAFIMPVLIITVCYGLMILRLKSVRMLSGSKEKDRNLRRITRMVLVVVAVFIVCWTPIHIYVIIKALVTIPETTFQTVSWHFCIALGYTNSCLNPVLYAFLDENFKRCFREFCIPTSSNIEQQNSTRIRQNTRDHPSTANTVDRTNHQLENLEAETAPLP
# HTR2A ag conf: mouse HTR2A agonists, beta-arrestin recruitment, confirmation, cell-based, luminescence, CHO-K1 PathHunter, triplicate; 19% of 2,300 active; DMSO 0%, 30 µM serotonin 100%; activation, % at 7.6 µM; shares compounds with m5-HT2A agonist;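 active = mean activation across triplicates above the hit threshold derived in the original primary screen, cut at about 15% in these data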
# The depositor's hits bear a star; . = no result shown. This is a sample that favours compounds with a hit; in the whole collection about 1.6% have one here.
SMILES,HTR5A ag ctr,HTR5A inv ag,OPRM1-OPRD1 inv,m5-HT2A agonist,OPRM1-OPRD1 ag,OPRM1 ag,HTR2A ag conf
C=CCn1c(=NC(=O)c2ccc(S(=O)(=O)N3CCc4ccccc4C3)cc2)sc2cc(S(N)(=O)=O)ccc21,1.0,-2.5,10.4,21.9*,-1.9,-0.7,13.2
Cc1c(Cl)cccc1NC(=S)NN,-3.4,-1.6,-12.2,-0.6,2.3,.,.
O=Nc1c(O)n(Cc2cccc(C(F)(F)F)c2)c2ccccc12,12.1,-7.8,-23.5,16.1*,4.7,0.7*,2.8
CC(Sc1ccc(Cl)cc1)C(=O)N(C)CC(=O)Nc1ccc(N2CCOCC2)cc1 (stereo not drawn),-1.7,4.5,-5.1,18.3*,0.8,0.1,8.0
COc1cc(C)nc(NS(=O)(=O)c2ccccc2Cl)n1,-0.6,2.3,-1.7,30.7*,0.3,-0.5,-1.5
C=C(C)C(=O)OCC(O)COc1ccc(C(C)(C)c2ccc(OCC(O)COC(=O)C(=C)C)cc2)cc1 (stereo not drawn),0.3,-0.9,-24.9,16.6*,4.6,0.0,2.2
CCCCCCn1cc(CN2CC(N3CCSCC3)CS2(=O)=O)nn1 (stereo not drawn),.,.,.,0.2,.,.,.
Cc1ccc(OCCC(=O)OCC(=O)Nc2ccccc2)cc1,0.0,-7.5,5.8,17.3*,-0.8,-0.6,-4.7
Cc1ccc2nc(-c3ccc(NC(=O)CN4CCN(C(=O)c5ccco5)CC4)cc3)sc2c1,3.5,-9.1,-16.9,14.5*,3.0,-0.4,59.9*
CCOC(=O)[C@H]1[C@H]2COc3ccc(Cl)cc3[C@@H]2N2C(=O)c3ccc(F)cc3NC(=O)[C@@]12C,3.9,5.3,-10.0,1.1,1.8,.,.
O=C(O)c1ccc(NC(=O)c2cccc(NC(=O)c3cccs3)c2)cc1,-1.9,-0.8,13.2,9.1,-2.5,.,.
O=C(NCc1cccs1)c1ccc2sc(COCCO)nc2c1,.,.,.,2.9,.,.,.
CC(=O)c1cccc(NC(=S)N2c3ccccc3CC2C)c1 (stereo not drawn),3.7,-4.0,21.9,-4.1,-4.4,.,.
COc1cc(C(=O)O)ccc1O,7.6,-20.4,7.7,27.7*,-1.3,-0.6,-0.8
COc1ccc(CNC(=O)CCCn2nc(C)n3ccnc3c2=O)cc1,11.7,-35.7,12.3,25.4*,-2.1,-0.7,-3.1
Cc1n[nH]c(=S)n(/N=C/c2cccs2)c1=O,0.6,-46.0,11.2,14.4*,-2.2,-0.5,-5.4
Oc1ccc(C(c2nnnn2CCc2ccccc2)N2CCN(c3nc4ccccc4s3)CC2)cc1 (stereo not drawn),1.7,-4.9,-17.1,21.6*,3.1,-0.6,-2.1
C=C(C)C1CC=C(CN2CC(C)OC(C)C2)CC1 (stereo not drawn),-2.5,9.2,-29.1,1.3,5.4,.,.
COc1ccc(N2CCN(c3cc(=O)n(Cc4ccc(F)cc4)c(=O)[nH]3)CC2)cc1,-1.6,4.6,6.5,15.5*,-1.2,-0.8,-1.1
Cc1ccccc1S(=O)(=O)N(C)C[C@@H]1OCc2ccccc2-c2c(n(C)c3ccccc23)C(=O)N([C@H](C)CO)C[C@@H]1C,.,.,.,56.3*,.,-0.3,3.6
Cn1c(N)c(C(=O)COC(=O)CNC(=O)c2ccc(Cl)cc2Cl)c(=O)n(C)c1=O,1.6,-6.4,8.0,14.5*,-1.5,-0.3,-1.7
COC(=O)Cc1c(C)c2ccc(OCC(=O)N3CCCC(C)C3)c(C)c2oc1=O (stereo not drawn),2.5,-9.9,-1.0,15.1*,0.2,-0.6,4.6
Cc1ccc(-c2ccc3c(c2)O[C@H](CN(C)C(=O)Nc2ccc(C(F)(F)F)cc2)[C@H](C)CN([C@H](C)CO)S3(=O)=O)cc1,.,.,.,2.0,.,.,.
Cc1cccc(C)c1NC(=O)C1(C)CN(S(C)(=O)=O)CC(=O)N1CCCN1CCOCC1 (stereo not drawn),.,.,.,8.8,.,.,.
COc1cc2[nH]c(C)c(-c3ccccc3)c(=O)c2cc1Cl,.,.,.,25.3*,.,-0.6,14.4*
SMILES,HTR5A ag ctr,HTR5A inv ag,OPRM1-OPRD1 inv,m5-HT2A agonist,OPRM1-OPRD1 ag,OPRM1 ag,HTR2A ag conf
CCCCN1C(=O)C(CC(=O)NCc2cccc3ccccc23)CC(C(=O)N2CCOCC2)=C1C (stereo not drawn),.,.,.,14.6*,.,-0.3,4.1
O=c1[nH]c(Cc2ccccc2Cl)nc2ccccc12,4.9,-13.3,21.7,2.5,-4.3,.,.
COc1cccc(C(=O)Nc2ccc(C(=O)c3ccncc3)cc2)c1,2.3,-9.3,4.4,-3.6,-0.8,.,.
O=C1c2ccccc2C(c2nnnn2-c2ccc3c(c2)OCCO3)N1Cc1cccnc1 (stereo not drawn),.,.,.,-5.4,.,.,.
O=C(Nc1ccc(-c2n[nH]c(=S)o2)cc1)c1ccccc1Cl,-0.2,0.7,20.1,16.7*,-4.3,-0.7,4.7
CCS(=O)(=O)c1nc(S(=O)(=O)c2ccc(C)cc2)c(N2CCCCCC2)s1,.,.,.,14.7*,.,-0.7,-4.3
Fc1cccc(F)c1/C=N/Nc1ccccn1,-2.4,7.0,12.7,14.5*,-2.5,-0.7,-2.5
CCSc1ccc([C@@H]2[C@H]3C(=O)N(C)C(=O)[C@H]3[C@]3(C(=O)OC)CCCCN23)cc1,-2.0,10.9,-21.3,16.8*,3.8,-0.4,-2.6
CSc1ccc(OC2(C)CCN(Cc3ccc(-c4ccccn4)cc3)C2)cc1 (stereo not drawn),.,.,.,6.9,.,.,.
CS(=O)(=O)CCC(C(=O)OCc1ccc(Cl)cc1)N1C(=O)c2ccccc2C1=O (stereo not drawn),3.0,-12.7,-5.5,16.9*,1.1,-0.5,-2.7
Cc1ccc(C)c2[nH]c(=O)c(CN(CCN3CCCC3)C(=O)Nc3ccc(F)cc3)cc12,-3.4,12.2,12.2,16.6*,-2.3,-0.5,4.8
COc1ccc(-n2nnnc2/C=C\Nc2ccc(C)cc2)cc1,-1.9,10.7,6.1,4.1,-1.2,.,.
Cc1cc(N/N=C/c2ccc(O)c(C)c2O)nc(-c2ccccc2O)n1,9.1,-12.4,-31.6,20.1*,5.9,0.5,64.6*
N/C(=N\OC(=O)c1ccc2ccccc2c1)c1ccncc1,5.1,-13.6,-85.0,-4.3,11.8,.,.
Cc1ccc(C)c(NC(=O)CCN2CCOCC2)c1,1.8,-20.1,-3.4,19.7*,0.6,-0.3,-0.1
COc1cccc(CNC(=O)C2CCN(S(=O)(=O)c3ccccc3)CC2)c1,-3.0,-28.6,6.1,-4.7,-1.2,.,.
CCOC(=O)C1(C)CCN1C(=O)c1cc(C)oc1C (stereo not drawn),.,.,.,0.7,.,.,.
